Source: PubChem BioAssay (Tox21)
Records with an inconclusive call do not appear. Activity calls are given as the source filed them. Unless noted, calls come from the whole dose curve; as a rule, active = well fitted curve in the direction sought with a large enough effect in the repeat runs; inconclusive = weak or mixed curves; inactive = no such curve, though single readings can be large; an effect the other way counts as inactive or inconclusive.

Tests used:
[1] = qHTS assay to identify small molecule agonists of the estrogen receptor alpha (ER-alpha) signaling pathway in the presence of an antagonist - cell viability counter screen (AID 1259386);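 note: cells exposed to compounds for 22 h at 37 °C before the viability read; nearly all actives have a fitted effect of over 30% in size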; note: potency is the fitted concentration of half-maximal effect; for activity change, negative = cytotoxicity: series mostly up to about 92 µM
Method in brief: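 In this counter screen, compound effects on VM7Luc4E2 viability were tested in the presence of the antagonist ICI-182,780 at 10.0nM final. Compounds were dosed at 15 concentrations, exposure lasted 22hr, and the CellTiter-Fluor signal was read.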

[2] = biological target: Progesterone receptor (Homo sapiens) (UniProt P06401); assay: qHTS assay to identify small molecule antagonists of the progesterone receptor (PR) signaling pathway (AID 1346795; active = well fitted inhibition curve with a large enough effect in the signal ratio in the repeat runs, not every such curve was filed as active; the % refers to the signal ratio; note: potency is the fitted concentration of half-maximal effect)
Method in brief: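 In HEK293T cells bearing the PR-UAS-bla reporter, compound effects on promegestone-driven (1 nM) beta-lactamase expression are assessed after 16 hr using a fluorescent FRET substrate incubated 2 hr at room temperature.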

[3] = qHTS assay to identify small molecule antagonists of the progesterone receptor (PR) signaling pathway - cell viability counter screen (AID 1346798); note: nearly all actives have a fitted effect of over 50% in size; note: potency is the fitted concentration of half-maximal effect; for activity change, negative = cytotoxicity: series mostly up to about 92 µM
Method in brief: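 Following a 4 hr attachment, PR-UAS-bla HEK293T cells in charcoal-stripped FBS medium were exposed to compounds with R5020 for 16 hr; CellTiter-Glo was added and luminescence read after 30 min at room temperature.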

[4] = qHTS assay to identify small molecule agonists of the progesterone receptor (PR) signaling pathway - cell viability counter screen (AID 1346799; calls by dose curve; note: nearly all actives have a fitted effect of over 45% in size)
Method in brief: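 Here, 3,000 PR-UAS-bla HEK293T cells per well were treated with compounds for 16 hr after a 6 hr preincubation at 37C and 5% CO2; cell viability is the CellTiter-Glo luminescence signal.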

[5] = qHTS assay to identify small molecule antagonists of the TGF-beta/Smad signaling pathway - cell viability counter screen (AID 1346824); note: nearly all actives have a fitted effect of over 50% in size; note: potency is the fitted concentration of half-maximal effect
Method in brief: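 SBE-bla HEK 293T cells were plated overnight at 37 C, then given compounds in DMSO plus TGF-beta1 (added as 0.25 ng/mL solution) for 5 hr. After the bla read, CellTiter-Glo was added to the same wells and luminescence read after 30 min at room temperature.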

[6] = qHTS assay to identify small molecule agonists of the TGF-beta/Smad signaling pathway - cell viability counter screen (AID 1346829); note: top concentration of the series differs between compounds; nearly all actives have a fitted effect of over 45% in size
Method in brief: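 Same-well cytotoxicity: CellTiter-Glo added after the 2 hr room-temperature beta-lactamase substrate step, luminescence measured 30 min later; cells had 5 hr of compound at 37 C.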

[7] = qHTS assay to identify small molecule agonists of the TGF-beta/Smad signaling pathway (AID 1346859; active = well fitted activation curve with a large enough effect in the signal ratio in the repeat runs, not every such curve was filed as active; the % refers to the signal ratio; note: series mostly up to about 77 µM)
Method in brief: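 Each well held 4,000 SBE-bla HEK 293T cells incubated overnight before compound addition; 5 hr later the cleavable FRET substrate went on for 2 hr at room temperature, and fluorescence was read at two emissions.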

[8] = biological target: Thyrotropin-releasing hormone receptor (Homo sapiens) (UniProt P34981); assay: qHTS assay to identify small molecule antagonists of the thyrotropin-releasing hormone receptor (TRHR) signaling pathway (AID 1346877; active = well fitted inhibition curve with a large enough effect in the repeat runs, not every such curve was filed as active; note: series mostly up to about 51 µM)
Method in brief: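 Kinetic fluorescence (3 min, 1 s resolution) following stimulation with TRH at 1 nM final; HEK293 cells bearing human TRHR; 5 min compound preincubation at RT; concentration-response over 15 points, triplicates.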

[9] = biological target: Thyrotropin-releasing hormone receptor (Homo sapiens) (UniProt P34981); assay: qHTS assay to identify small molecule agonists of the thyrotropin-releasing hormone receptor (TRHR) signaling pathway (AID 1346891; calls by dose curve; note: series mostly up to about 58 µM)
Method in brief: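 Screening of agonists relied on calcium signalling in HEK293 cells expressing human TRHR: dye loading 2 h at 37 °C preceded compound addition and a 3-min fluorescence time course.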

[10] = biological target: Progesterone receptor (Homo sapiens) (UniProt P06401); assay: qHTS assay to identify small molecule agonists of the progesterone receptor (PR) signaling pathway (AID 1346784; calls by dose curve; note: nearly all actives have a fitted effect of over 30% in size)
Method in brief: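 Compounds were tested for PR agonism in HEK 293T cells bearing a beta-lactamase gene under UAS control. Treatment lasted 16 hr at 37C; signal came from fluorescence of a FRET substrate.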
% is set by controls: 0 for no effect and ±100 for the full control effect.

Progesterone receptor (Homo sapiens), sequence (P06401 whole entry, looked up): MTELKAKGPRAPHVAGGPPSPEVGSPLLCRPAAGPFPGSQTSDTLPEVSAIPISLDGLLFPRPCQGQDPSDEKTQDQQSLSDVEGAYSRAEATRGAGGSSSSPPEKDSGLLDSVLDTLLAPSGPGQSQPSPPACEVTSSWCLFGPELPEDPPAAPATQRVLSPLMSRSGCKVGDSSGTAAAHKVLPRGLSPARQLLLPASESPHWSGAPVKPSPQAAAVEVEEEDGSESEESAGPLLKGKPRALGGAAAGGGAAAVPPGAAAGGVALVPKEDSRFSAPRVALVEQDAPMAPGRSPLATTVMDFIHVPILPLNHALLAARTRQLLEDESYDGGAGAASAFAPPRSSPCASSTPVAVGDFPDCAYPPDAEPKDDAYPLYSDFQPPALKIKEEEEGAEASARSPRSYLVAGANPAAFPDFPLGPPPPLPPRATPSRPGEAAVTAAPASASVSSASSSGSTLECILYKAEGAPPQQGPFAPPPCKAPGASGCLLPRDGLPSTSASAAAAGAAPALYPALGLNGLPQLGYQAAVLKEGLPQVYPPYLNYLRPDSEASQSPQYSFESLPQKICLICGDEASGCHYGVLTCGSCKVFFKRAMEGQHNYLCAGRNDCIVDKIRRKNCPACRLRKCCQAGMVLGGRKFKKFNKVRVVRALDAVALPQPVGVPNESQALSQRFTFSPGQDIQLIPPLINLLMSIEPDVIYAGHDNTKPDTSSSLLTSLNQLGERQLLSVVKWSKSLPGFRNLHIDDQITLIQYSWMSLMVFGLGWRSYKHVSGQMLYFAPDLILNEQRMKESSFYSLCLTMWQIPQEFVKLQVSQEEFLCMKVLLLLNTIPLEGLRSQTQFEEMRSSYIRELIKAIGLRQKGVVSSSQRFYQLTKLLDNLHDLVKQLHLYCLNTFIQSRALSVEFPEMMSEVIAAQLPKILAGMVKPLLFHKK
Thyrotropin-releasing hormone receptor (Homo sapiens), sequence (P34981 whole entry, looked up): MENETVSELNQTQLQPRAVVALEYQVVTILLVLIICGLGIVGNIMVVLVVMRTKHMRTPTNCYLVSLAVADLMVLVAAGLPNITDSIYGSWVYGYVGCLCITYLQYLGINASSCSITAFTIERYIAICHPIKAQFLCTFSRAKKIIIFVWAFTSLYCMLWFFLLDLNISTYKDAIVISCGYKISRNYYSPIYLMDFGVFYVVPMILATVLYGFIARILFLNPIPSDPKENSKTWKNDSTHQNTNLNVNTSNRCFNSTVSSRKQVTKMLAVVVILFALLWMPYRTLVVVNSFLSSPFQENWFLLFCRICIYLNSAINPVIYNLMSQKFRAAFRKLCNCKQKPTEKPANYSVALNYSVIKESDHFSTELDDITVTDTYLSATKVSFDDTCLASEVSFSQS

Cc1cc(C)c(C(=O)P(=O)(C(=O)c2c(C)cc(C)cc2C)c2ccccc2)c(C)c1
inactive: Potency [1] | Potency [2] | Potency [3] | Potency [4] | Potency [5] | outcome [6] | outcome [7] | outcome [8] | outcome [9]

NC(=O)c1cc([N+](=O)[O-])cc([N+](=O)[O-])c1
inactive: Potency [1] | Potency [2] | Potency [3] | Potency [4] | Potency [5] | outcome [6] | outcome [7] | outcome [8] | outcome [9]

CC1COC2(c3ccccc3Cl)c3cc(Cl)ccc3NC(=O)CN12 (stereo not drawn)
inactive: Potency [1] | Potency [10] | Potency [4] | Potency [5] | outcome [6] | outcome [7]

Cc1nnc2n1-c1sc(CCC(=O)N3CCOCC3)cc1C(c1ccccc1Cl)=NC2
inactive: Potency [1] | Potency [2] | Potency [3] | Potency [4] | Potency [5] | outcome [6]

CCCCOC(=O)[C@@H](C)Oc1ccc(Oc2ccc(C#N)cc2F)cc1
inactive: Potency [1] | Potency [10] | Potency [3] | Potency [4] | Potency [5] | outcome [6] | outcome [8] | outcome [9]

CNC(=O)O/N=C(\C)SC
inactive: Potency [1] | Potency [2] | Potency [3] | Potency [4] | Potency [5] | outcome [6] | outcome [7] | outcome [8] | outcome [9]

CNCC(=O)c1ccc(O)c(O)c1
inactive: Potency [10] | Potency [2] | Potency [3] | Potency [4] | Potency [5] | outcome [6] | outcome [8] | outcome [9]

C=CCC1=C(C)[C@@H](OC(=O)[C@@H]2[C@@H](C=C(C)C)C2(C)C)CC1=O
active: Potency [1] 48.6 µM | Potency [2] 27.3 µM | Potency [5] 49 µM
inactive: outcome [8] | outcome [9]

COP(N)(=S)Oc1ccccc1C(=O)OC(C)C (stereo not drawn)
inactive: Potency [1] | Potency [3] | outcome [6] | outcome [7]

CCSC(=O)N(CC)C1CCCCC1
inactive: Potency [10] | Potency [2] | Potency [3] | Potency [4] | Potency [5] | outcome [6] | outcome [7] | outcome [8] | outcome [9]

N#CC(CCc1ccc(Cl)cc1)(Cn1cncn1)c1ccccc1 (stereo not drawn)
active: Potency [1] 61.1 µM | Potency [3] 30.6 µM | Potency [5] 54.9 µM

CCOC(=O)NC(=S)Nc1ccccc1NC(=S)NC(=O)OCC
inactive: Potency [1] | Potency [4] | Potency [5] | outcome [6] | outcome [7] | outcome [9]

CCC(C)(C)c1cc(-n2nc3ccccc3n2)c(O)c(C(C)(C)CC)c1
inactive: Potency [1] | Potency [3] | Potency [5] | outcome [6] | outcome [7]

N#CCBr
inactive: Potency [10] | Potency [2] | Potency [3] | Potency [4] | Potency [5] | outcome [6] | outcome [7] | outcome [8] | outcome [9]

Nc1ccccc1Cl
inactive: Potency [10] | Potency [2] | Potency [3] | Potency [4] | Potency [5] | outcome [6] | outcome [7]

CC(COc1ccc(Oc2ccccc2)cc1)Oc1ccccn1 (stereo not drawn)
inactive: Potency [1] | Potency [5] | outcome [6] | outcome [7] | outcome [8] | outcome [9]

C#C[C@]1(O)C=C[C@H]2[C@@H]3CCC4=CC(=O)CC[C@@H]4[C@H]3CC[C@@]21CC
inactive: Potency [1] | Potency [2] | Potency [5] | outcome [6] | outcome [7] | outcome [8] | outcome [9]

NC1=NC(=O)C(c2ccccc2)O1 (stereo not drawn)
inactive: Potency [10] | Potency [2] | Potency [3] | Potency [4] | Potency [5] | outcome [6] | outcome [7] | outcome [8] | outcome [9]

CCCCCCBr
inactive: Potency [1] | Potency [3] | Potency [4] | Potency [5] | outcome [6] | outcome [7]

ClCC(Cl)Cl
inactive: Potency [10] | Potency [2] | Potency [3] | Potency [4] | Potency [5] | outcome [6] | outcome [7]

CC1=C(C(=O)O)N2C(=O)[C@@H](N)[C@H]2SC1
inactive: activation [10] -0.285% [at 19 µM] | activity change, negative = inhibition [2] 1.39% [at 18.9 µM] | activity change, negative = cytotoxicity [3] 11.2% [at 18.9 µM] | activity change, negative = cytotoxicity [4] 0.398% [at 19 µM] | viability change, negative = cytotoxic [5] 0.38% [at 15.8 µM] | activity change, negative = cytotoxicity [6] 8.87% [at 15.8 µM] | activation [7] 3.18% [at 15.8 µM] | activity, negative = inhibition [8] -1.01% [at 10.5 µM] | activation [9] -0.183% [at 11.8 µM]

COC(=O)C(C)Oc1ccc(Oc2ccc(Cl)cc2Cl)cc1 (stereo not drawn)
inactive: Potency [1] | Potency [3] | Potency [5] | outcome [6] | outcome [7]

[O]=[Cd]
inactive: Potency [10] | Potency [2] | Potency [3] | Potency [4] | Potency [5] | outcome [6] | outcome [7] | outcome [8] | outcome [9]

CCOP(=S)(OCC)SCSP(=S)(OCC)OCC
inactive: Potency [1] | Potency [3] | Potency [4] | Potency [5] | outcome [6] | outcome [8] | outcome [9]

CCOC(=O)C1(c2ccccc2)CCN(CCc2ccc(N)cc2)CC1
inactive: Potency [10] | Potency [2] | Potency [3] | Potency [5] | outcome [6] | outcome [7]

O=[N+]([O-])c1cccc2c([N+](=O)[O-])cccc12
inactive: Potency [1] | Potency [2] | Potency [5] | outcome [6] | outcome [8] | outcome [9]

O=[N+]([O-])c1cc(Cl)c(Cl)c(Cl)c1
inactive: Potency [1] | Potency [2] | Potency [3] | Potency [5] | outcome [6] | outcome [7] | outcome [8] | outcome [9]
